The values below come from paper doi:10.1101/2024.03.05.583629.

The target in the assay is pT7_6His-AlfaTag-HOXD13 (human, UniProt P35453 263-343). The experiment in a line: PADIT-seq. The settings on record: dsDNA, one strand shown.
Chain of pT7_6His-AlfaTag-HOXD13 (P35453 263-343): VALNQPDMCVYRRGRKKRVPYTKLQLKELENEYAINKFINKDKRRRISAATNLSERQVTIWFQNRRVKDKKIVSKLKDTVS
For “CTCGAGGATATCAAGATCTGGCCTCGGCCTTTTACCGGGAACCTCTAGCTAGCCGACTCACTATAGGGATAATCGCCCTGAGCAAAGACC”, the binding signal came out at 0.698 ± 0.0877 log2FC. Turning to “CTCGAGGATATCAAGATCTGGCCTCGGCGCGTGGAAGGGAACCTCTAGCTAGCCGACTCACTATAGGGATAATCGCCCTGAGCAAAGACC”, the binding signal is -0.832 ± 0.125 log2FC.

In turn, “CTCGAGGATATCAAGATCTGGCCTCGGCTTACTAAAAGGAACCTCTAGCTAGCCGACTCACTATAGGGATAATCGCCCTGAGCAAAGACC” displayed a binding signal of 0.214 ± 0.111 log2FC. “CTCGAGGATATCAAGATCTGGCCTCGGCTTTTTATCCGGAACCTCTAGCTAGCCGACTCACTATAGGGATAATCGCCCTGAGCAAAGACC” gave a binding signal of 1.15 ± 0.0852 log2FC. In the case of “CTCGAGGATATCAAGATCTGGCCTCGGCCGCCCAGCCGGAACCTCTAGCTAGCCGACTCACTATAGGGATAATCGCCCTGAGCAAAGACC”, the binding signal was -0.832 ± 0.147 log2FC. With “CTCGAGGATATCAAGATCTGGCCTCGGCTGCATAAAAGGAACCTCTAGCTAGCCGACTCACTATAGGGATAATCGCCCTGAGCAAAGACC”, the binding signal was 1.39 ± 0.0891 log2FC. Sequence “CTCGAGGATATCAAGATCTGGCCTCGGCCTTTTAATAGGAACCTCTAGCTAGCCGACTCACTATAGGGATAATCGCCCTGAGCAAAGACC” gave a binding signal of 2.68 ± 0.0826 log2FC. “CTCGAGGATATCAAGATCTGGCCTCGGCTTTTTATGGGGAACCTCTAGCTAGCCGACTCACTATAGGGATAATCGCCCTGAGCAAAGACC” came in with a binding signal of 3.53 ± 0.0874 log2FC. “CTCGAGGATATCAAGATCTGGCCTCGGCATTTTATCGGGAACCTCTAGCTAGCCGACTCACTATAGGGATAATCGCCCTGAGCAAAGACC” came in with a binding signal of 1.85 ± 0.0758 log2FC. Consider “CTCGAGGATATCAAGATCTGGCCTCGGCGACGTAAAAGGAACCTCTAGCTAGCCGACTCACTATAGGGATAATCGCCCTGAGCAAAGACC”, for which the binding signal is 0.404 ± 0.076 log2FC. The value for “CTCGAGGATATCAAGATCTGGCCTCGGCTATGTAAAAGGAACCTCTAGCTAGCCGACTCACTATAGGGATAATCGCCCTGAGCAAAGACC” was 1.05 ± 0.102 log2FC; that for “CTCGAGGATATCAAGATCTGGCCTCGGCCGTTTAAAAGGAACCTCTAGCTAGCCGACTCACTATAGGGATAATCGCCCTGAGCAAAGACC” was 1.9 ± 0.069 log2FC; that for “CTCGAGGATATCAAGATCTGGCCTCGGCGCGTGGCCAGGAACCTCTAGCTAGCCGACTCACTATAGGGATAATCGCCCTGAGCAAAGACC” was -1.04 ± 0.128 log2FC. In the case of “CTCGAGGATATCAAGATCTGGCCTCGGCCGCGTGCGCGGAACCTCTAGCTAGCCGACTCACTATAGGGATAATCGCCCTGAGCAAAGACC” it was -0.99 ± 0.127 log2FC; in that of “CTCGAGGATATCAAGATCTGGCCTCGGCAACATAAAAGGAACCTCTAGCTAGCCGACTCACTATAGGGATAATCGCCCTGAGCAAAGACC”, 1.52 ± 0.0783 log2FC; in that of “CTCGAGGATATCAAGATCTGGCCTCGGCCTTTTATAGGGAACCTCTAGCTAGCCGACTCACTATAGGGATAATCGCCCTGAGCAAAGACC”, 3.21 ± 0.0791 log2FC. In the case of “CTCGAGGATATCAAGATCTGGCCTCGGCCTAATAAAAGGAACCTCTAGCTAGCCGACTCACTATAGGGATAATCGCCCTGAGCAAAGACC” it was 3.06 ± 0.0911 log2FC; in that of “CTCGAGGATATCAAGATCTGGCCTCGGCATTTTACTAGGAACCTCTAGCTAGCCGACTCACTATAGGGATAATCGCCCTGAGCAAAGACC”, 3.18 ± 0.0699 log2FC. As for “CTCGAGGATATCAAGATCTGGCCTCGGCCGCCCAGTCGGAACCTCTAGCTAGCCGACTCACTATAGGGATAATCGCCCTGAGCAAAGACC”, the binding signal is -0.955 ± 0.134 log2FC.

With “CTCGAGGATATCAAGATCTGGCCTCGGCTACTTAAAAGGAACCTCTAGCTAGCCGACTCACTATAGGGATAATCGCCCTGAGCAAAGACC”, the binding signal was 0.982 ± 0.0923 log2FC.

Take “CTCGAGGATATCAAGATCTGGCCTCGGCCTGGTAAAAGGAACCTCTAGCTAGCCGACTCACTATAGGGATAATCGCCCTGAGCAAAGACC”: the binding signal was 0.442 ± 0.0982 log2FC. The sequence “CTCGAGGATATCAAGATCTGGCCTCGGCCTAGTAAAAGGAACCTCTAGCTAGCCGACTCACTATAGGGATAATCGCCCTGAGCAAAGACC” showed a binding signal of 2.42 ± 0.0781 log2FC.

Consider “CTCGAGGATATCAAGATCTGGCCTCGGCCCCATAAAAGGAACCTCTAGCTAGCCGACTCACTATAGGGATAATCGCCCTGAGCAAAGACC”, for which the binding signal was 2.77 ± 0.0828 log2FC. Turning to “CTCGAGGATATCAAGATCTGGCCTCGGCGTTTTATACGGAACCTCTAGCTAGCCGACTCACTATAGGGATAATCGCCCTGAGCAAAGACC”, the binding signal is 2.62 ± 0.0803 log2FC. “CTCGAGGATATCAAGATCTGGCCTCGGCGTAGTAAAAGGAACCTCTAGCTAGCCGACTCACTATAGGGATAATCGCCCTGAGCAAAGACC” came in with a binding signal of 2.18 ± 0.0733 log2FC.

Turning to “CTCGAGGATATCAAGATCTGGCCTCGGCGCGTGGCAGGGAACCTCTAGCTAGCCGACTCACTATAGGGATAATCGCCCTGAGCAAAGACC”, the binding signal was -0.958 ± 0.118 log2FC. As to “CTCGAGGATATCAAGATCTGGCCTCGGCTTGCTAAAAGGAACCTCTAGCTAGCCGACTCACTATAGGGATAATCGCCCTGAGCAAAGACC”, the binding signal is -0.271 ± 0.11 log2FC. On to “CTCGAGGATATCAAGATCTGGCCTCGGCTTTTTAGACGGAACCTCTAGCTAGCCGACTCACTATAGGGATAATCGCCCTGAGCAAAGACC”, for which the binding signal was -0.513 ± 0.133 log2FC. With “CTCGAGGATATCAAGATCTGGCCTCGGCCGCCCAGGCGGAACCTCTAGCTAGCCGACTCACTATAGGGATAATCGCCCTGAGCAAAGACC”, the binding signal was -0.81 ± 0.134 log2FC. “CTCGAGGATATCAAGATCTGGCCTCGGCGCCCTAAAAGGAACCTCTAGCTAGCCGACTCACTATAGGGATAATCGCCCTGAGCAAAGACC” showed a binding signal of 0.248 ± 0.0833 log2FC.

“CTCGAGGATATCAAGATCTGGCCTCGGCGTTTTATCCGGAACCTCTAGCTAGCCGACTCACTATAGGGATAATCGCCCTGAGCAAAGACC”: the binding signal stood at 1 ± 0.0994 log2FC. “CTCGAGGATATCAAGATCTGGCCTCGGCTTGGTAAAAGGAACCTCTAGCTAGCCGACTCACTATAGGGATAATCGCCCTGAGCAAAGACC” gave a binding signal of 0.112 ± 0.0883 log2FC. Regarding “CTCGAGGATATCAAGATCTGGCCTCGGCCGCCCAGTTGGAACCTCTAGCTAGCCGACTCACTATAGGGATAATCGCCCTGAGCAAAGACC”, the binding signal is -0.996 ± 0.138 log2FC. In turn, “CTCGAGGATATCAAGATCTGGCCTCGGCACATTAAAAGGAACCTCTAGCTAGCCGACTCACTATAGGGATAATCGCCCTGAGCAAAGACC” yielded a binding signal of 2.06 ± 0.09 log2FC. In the case of “CTCGAGGATATCAAGATCTGGCCTCGGCGTTTTACGTGGAACCTCTAGCTAGCCGACTCACTATAGGGATAATCGCCCTGAGCAAAGACC” it was 2.36 ± 0.0852 log2FC; in that of “CTCGAGGATATCAAGATCTGGCCTCGGCCTTTTAGCGGGAACCTCTAGCTAGCCGACTCACTATAGGGATAATCGCCCTGAGCAAAGACC”, 0.142 ± 0.0994 log2FC.

In turn, “CTCGAGGATATCAAGATCTGGCCTCGGCTTTTTATACGGAACCTCTAGCTAGCCGACTCACTATAGGGATAATCGCCCTGAGCAAAGACC” showed a binding signal of 2.44 ± 0.0818 log2FC.

With “CTCGAGGATATCAAGATCTGGCCTCGGCGCGTAAGCGGGAACCTCTAGCTAGCCGACTCACTATAGGGATAATCGCCCTGAGCAAAGACC”, the binding signal is -0.575 ± 0.113 log2FC.
